Assay outcomes from PubChem.
ANO1 block: TMEM16A chloride channel inhibitors, primary screen, cell-based, HTS | hit rate 1.2% among 310,000 | HEK293 TMEM16A/YFP iodide influx fluorescence, ionomycin | normalized B-score (activity score, 25-100; higher = stronger inhibition) at 10 µM | AID 588511, 2011;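 active means ratio plate-corrected score three or more library SD toward inhibition, starting fluorescence score within five deviations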;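 further: score derived from kinetic fluorescence span divided by baseline fluorescence per well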
KCNK3 inh: human KCNK3 channel inhibitors, primary screen, CHO cells, FluxOR thallium flux, B-score; Potassium channel subfamily K member 3 (Homo sapiens), O14649; FluxOR fluorescence; active compounds read low; B-score at 10 µM; hit rate 0.84% among 340,000; AID 602410, 2012;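 active means B-score under library mean minus 4 SD, starting fluorescence ratio at most library mean plus 5 SD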;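 further: more negative B-score means stronger inhibition of thallium flux through KCNK3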
ANO1 activ: TMEM16A chloride channel activators or potentiators, primary screen, cell-based, HTS. HEK293 TMEM16A/YFP-H148Q/I152L, iodide quench fluorescence; active compounds read low. B-score at 10 µM. hit rate 0.3% among 340,000. AID 623877, 2012;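 active means fluorescence-ratio B-score plate-corrected deviation score at least 3 library SD below zero, with starting fluorescence score within 5 deviations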;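 further: channel opened by trigger with iodide after compound preincubation; score built on the fluorescence ratio of max minus min over baseline; more negative score means more quench and so TMEM16A activation or potentiation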
KCNK9 block: KCNK9 potassium channel inhibitors, primary screen, HEK293 cells, thallium flux. Potassium channel subfamily K member 9 (Homo sapiens), Q9NPC2. FluxOR thallium flux fluorescence; active compounds read low. B-score at 10 µM. hit rate 1.2% among 310,000. AID 488922, 2010;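 active means ratio B-score over 3 SD below the library mean, with starting fluorescence within 5 SD of its mean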;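 further: negative B-score means less thallium flux so channel inhibition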
Kir21 inh: inhibitors of mouse Kir2.1 inward-rectifier potassium channel | AID 1672, 2009 | B-score at 10 µM | hit rate 0.85% among 310,000 | HEK293-Kir2.1, FluxOR thallium flux fluorescence; active compounds read low;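 active means fluorescence ratio B-score at or below minus 3 SD of library scores, with starting-brightness B-score within 2 SD, cut at about -4.2 in these data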;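 further: channel flux triggered by added potassium and thallium sulfate stimulus; B-score of peak minus minimum fluorescence over baseline after thallium stimulus; more negative B-score means stronger Kir2.1 block with less thallium influx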
Target sequence (P35561 whole entry, looked up): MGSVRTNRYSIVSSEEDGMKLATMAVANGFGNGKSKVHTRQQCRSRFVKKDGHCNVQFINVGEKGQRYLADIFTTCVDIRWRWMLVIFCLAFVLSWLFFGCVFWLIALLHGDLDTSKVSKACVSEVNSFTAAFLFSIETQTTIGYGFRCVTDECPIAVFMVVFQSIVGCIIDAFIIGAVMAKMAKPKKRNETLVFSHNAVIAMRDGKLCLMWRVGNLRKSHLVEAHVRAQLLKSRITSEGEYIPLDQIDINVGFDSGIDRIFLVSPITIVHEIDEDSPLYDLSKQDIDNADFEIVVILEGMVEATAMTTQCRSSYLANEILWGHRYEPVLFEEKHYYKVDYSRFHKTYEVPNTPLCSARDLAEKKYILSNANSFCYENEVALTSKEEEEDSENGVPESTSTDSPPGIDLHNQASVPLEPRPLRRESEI
TMEM16A reconf: TMEM16A chloride channel inhibitors, confirmation, cell-based, re-confirmation | shares compounds with ANO1 block | HEK293 TMEM16A/YFP-H148Q, iodide quench fluorescence; ionomycin added to raise cell calcium | inhibition, % at 10 µM | hit rate 39% among 2,300 | AID 652189, 2013;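 active means mean duplicate percent inhibition, scaled so buffer wells are 0 and the reference blocker 100, over three buffer SD above buffer mean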
HEK293 Ca mobil: calcium mobilization in TMEM16A/YFP HEK293 cells, confirmation, counter-screen for TMEM16A inhibitor project; Fluo4 calcium mobilization; calcium response (% of ionomycin), % at 10 µM; shares compounds with ANO1 block; hit rate 2% among 2,300;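 active means duplicate-averaged calcium signal over 20% of the ionomycin maximum, relative to buffer baseline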;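 further: each well's signal is peak minus trough fluorescence divided by its pre-addition baseline; 0% = buffer wells and 100% = ionomycin wells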
Parental YFP cnt: iodide YFP quench changes in parental YFP-HEK293, counter-screen for TMEM16A inhibitor project, cell-based; shares compounds with ANO1 block; YFP ratio F(max-min)/F0 at 10 µM; AID 652233, 2013; 2,300 tested, under 10 active; ionomycin;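 active means yellow fluorescent protein signal ratio exceeding the buffer control mean by over 5 SD of those controls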;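 further: ratio is mean of duplicate wells from kinetic YFP trace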
ClC-1 inh: ClC-1 chloride channel inhibition, selectivity assay for TMEM16A inhibitor project, cell-based, voltage-dependent ClC-1. shares compounds with ANO1 block. CHO ClC-1-YFP, iodide influx fluorescence quench; iodide control reads 0, buffer control 100. ratio percent, % at 10 µM. 2,300 tested, under 10 active;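 active means duplicate-mean ratio percent above the mean of iodide-only control wells, which defines zero, plus 5 of their SD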;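 further: higher percent means stronger block of ClC-1 iodide influx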
* marks the source's active call; other numbers are inactive results; i = inactive; . = no result shown. Hits are enriched below; roughly 3.5% of the tested compounds scored in any of these assays.

SMILES	ANO1 block	KCNK3 inh	ANO1 activ	KCNK9 block	Kir21 inh	TMEM16A reconf	HEK293 Ca mobil	Parental YFP cnt	ClC-1 inh
COc1ccc(C)cc1NC(=O)C1CCCN(S(=O)(=O)c2cccc3cccnc23)C1 (stereo not drawn)	100*	i	i	i	2.91	i	i	-0.915	-4.5
CN(Cc1cccs1)c1ncnc2sccc12	25*	i	i	i	-1.65	i	i	-1.14	-18.0
CCOC(=O)c1sc(NC(=O)c2cccc(S(=O)(=O)N3CCc4ccccc43)c2)c(C#N)c1C	25*	i	i	i	-0.05	25.5%*	i	-0.885	-5.0
CCOC(=O)C1(CCc2ccccc2)CCN(C(=O)CCn2cncn2)CC1	i	i	i	i	0.75	.	.	.	.
c1ccc(OCCSc2nnnn2-c2ccccc2)cc1	i	i	i	i	0.52	.	.	.	.
O=C(Cn1c(=O)n(-c2cccc(C(F)(F)F)c2)c(=O)c2sccc21)NCC1CCCO1 (stereo not drawn)	25*	i	i	i	-0.55	i	i	-1.23	2.5
CCOc1ccc(CCNC(=O)COC(=O)c2cc([N+](=O)[O-])ccc2N2CCOCC2)cc1OCC	i	i	i	i	-2.81	.	.	.	.
CCOc1ccc(-c2n[nH]c(C)c2Oc2ccccc2OC)c(O)c1	i	i	i	i	0.47	.	.	.	.
CN(CC(=O)Nc1cccc(S(=O)(=O)NC2=NCCC2)c1)Cc1ccccc1Cl	.	i	i	.	.	.	.	.	.
O=C(c1cc(COc2c(F)cccc2F)on1)N1CCC(c2ccncc2)CC1	25*	i	i	i	-2.76	i	i	-1.2	-22.5
Cc1ccc2nc(SCC(=O)N3CCC(Cc4ccccc4)CC3)nc(=O)n2c1	100*	i	i	i	-0.74	16.5%*	i	-1.09	-1.0
O=C(COc1ccc(F)cc1)c1ccc2c(c1)CCCC2	100*	i	i	i	0.47	i	i	-1.1	-20.0
COc1cc(NC(=O)CSc2nnc3n2C(C)(C)Cc2ccccc2-3)cc(OC)c1	i	i	i	i	-0.62	.	.	.	.
Cc1ccc(/C=C/C2=Cc3c(sc(NC(=O)CSc4n[nH]c(N)n4)c3C#N)C(C)(C)C2)o1	i	.	.	i	-1.17	.	.	.	.
CC(=O)NC(=S)Nc1sc2c(c1C(N)=O)CCC(C)C2 (stereo not drawn)	i	i	i	i	-0.09	.	.	.	.
CCOC(=O)c1c(C)[nH]c(C(=O)N/N=C/c2cc([N+](=O)[O-])ccc2O)c1C	25*	i	i	i	0.87	20.5%*	i	-1.13	-7.5
Cc1csc(NC(=O)c2ccc(Cn3nc(C)c(Br)c3C)o2)n1	100*	i	i	i	-0.06	25.0%*	i	-0.834	-18.5
COc1ccc(CNC(=O)c2csc(Cc3ccc(Cl)cc3)n2)cc1	100*	i	i	i	-9.03*	i	i	-1.16	-10.0
O=C(O)C(Cc1cccs1)c1cccs1 (stereo not drawn)	.	i	i	.	.	.	.	.	.
CC1CCN(C(=O)c2[nH]cnc2C(=O)N[C@@H](CCCCNC(=O)OC(C)(C)C)C(=O)OC(C)(C)C)CC1	100*	i	i	i	-1.68	i	i	-1.24	-16.0
CCOC(=O)c1cnc2ccc(OCC)cc2c1N1CCN(c2ccccc2OC)CC1	i	i	i	i	0.1	.	.	.	.
N#Cc1nc(N2CCCC2)nc(N2CCCC2)n1	100*	i	i	i	-2.04	22.0%*	i	-0.92	0.0
O=C(CCN1CCCC1)Nc1ccc(Br)cc1	i	i	i	i	1.37	.	.	.	.
CN(C(=O)C1CCN(S(=O)(=O)c2ccccc2)CC1)c1c(N)n(Cc2ccccc2)c(=O)[nH]c1=O	i	i	i	i	0	.	.	.	.
Cc1ccc2c(c1)N(CCC(=O)NC(C)C)C(=O)CO2	i	i	i	i	-0.49	.	.	.	.
SMILES	ANO1 block	KCNK3 inh	ANO1 activ	KCNK9 block	Kir21 inh	TMEM16A reconf	HEK293 Ca mobil	Parental YFP cnt	ClC-1 inh
COC(=O)c1cc(=O)n(Cc2cccs2)c(=NCc2cccs2)s1	25*	i	i	i	-0.02	i	i	-1.05	-9.0
CC(C)CC1Nc2ncnc(N3CCN(c4ccccc4)CC3)c2N(Cc2ccccc2)C1=O (stereo not drawn)	i	i	i	i	1.93	.	.	.	.
CCOC(=O)C1CCCN(c2ncnc3c2oc2ccccc23)C1 (stereo not drawn)	100*	i	i	i	-0.03	28.5%*	i	-1.05	-19.5
COC(=O)c1ccc(-c2cc3onc(-c4ccccc4)c3c(=O)n2C)cc1	25*	i	i	.	.	i	i	-1.04	-4.5
COc1ccc(Br)cc1CNC(=O)CCC(=O)N1CCSc2ccccc21	i	i	i	i	-0.4	.	.	.	.
CCC(C(=O)NCc1ccco1)N(C(=O)CNS(=O)(=O)c1ccccc1)c1ccc(OC)cc1 (stereo not drawn)	25*	i	i	i	-0.14	i	i	-0.907	0.0
COc1ccc(Cc2nc(C(=O)Nc3ccccc3)cs2)cc1	100*	i	i	i	1.39	24.5%*	i	-1.06	-15.0
CCOC(=O)c1c(NC(=O)CSc2nc3ccccc3o2)sc(C(C)=O)c1C	100*	i	i	i	-0.89	21.5%*	i	-1.07	-3.0
COc1ccc(CCC(=O)NCc2cccc(C(F)(F)F)c2)cc1	i	i	i	i	1.77	.	.	.	.
CC1=C(C(=O)OC2CCCC(C)C2)C(c2ccccc2)NC(=O)N1 (stereo not drawn)	i	i	i	i	-2.47	.	.	.	.
C=CCc1ccc(OCCOCCOc2ccccc2[N+](=O)[O-])c(OC)c1	100*	i	i	i	-1.47	i	i	-1.13	-11.0
Cn1nccc1C(=O)Nc1ccc2c(c1)OCO2	i	i	i	i	1.71	.	.	.	.
